Common to all, as to test: DAPPL (digital affinity profiling via proximity ligation, sequencing); 10 mM Tris-HCl pH 7.5, 50 mM NaCl, 1 mM DTT, 4% glycerol, room temperature, 30 min; GST-TFs on glutathione beads, 16-mer random dsDNA library, 0.1% formaldehyde crosslink after washing; high values mean tight binding
In experiment [1] the target is T1, FEV (Homo sapiens, UniProt Q99581 1-238).
T1 sequence: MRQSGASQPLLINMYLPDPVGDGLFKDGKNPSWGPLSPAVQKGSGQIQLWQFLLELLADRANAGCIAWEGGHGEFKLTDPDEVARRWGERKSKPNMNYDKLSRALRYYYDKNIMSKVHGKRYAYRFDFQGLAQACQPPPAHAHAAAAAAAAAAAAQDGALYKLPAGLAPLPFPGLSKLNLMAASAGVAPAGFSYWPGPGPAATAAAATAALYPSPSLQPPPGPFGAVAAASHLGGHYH
As to conditions: protein: recombinant; tags: N-terminal GST; dsDNA, one strand shown. A digest of the protocol:
(§1)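 Binding signal is each hexamer's read frequency for a factor divided by its frequency in the tag-only sample. The factors were GST-fused human transcription factors from yeast, captured on glutathione beads, DNA-barcoded and pooled with that sample. Pools were incubated with 200 nmole of a random double-stranded 16-mer DNA library in Tris/NaCl/DTT/glycerol buffer at room temperature for 30 min, then washed, crosslinked with 0.1% formaldehyde, proximity-ligated with BsaI/T4 ligase (1 h, 37 °C), PCR-amplified and sequenced on an Illumina NextSeq500.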

The target of experiment [2] is ETV5 (Homo sapiens, UniProt P41161 1-510). As to conditions: protein: recombinant; tags: N-terminal GST; dsDNA, one strand shown. A digest of the protocol:
as §1

The target of experiment [3] is HSF1 (Homo sapiens, UniProt Q00613 1-529). Conditions: protein: recombinant; tags: N-terminal GST; chain copies: 3; dsDNA, one strand shown. An outline of the steps:
as §1

In experiment [4] the target is T2, SPIC (Homo sapiens, UniProt Q8N5J4 1-248).
T2 sequence: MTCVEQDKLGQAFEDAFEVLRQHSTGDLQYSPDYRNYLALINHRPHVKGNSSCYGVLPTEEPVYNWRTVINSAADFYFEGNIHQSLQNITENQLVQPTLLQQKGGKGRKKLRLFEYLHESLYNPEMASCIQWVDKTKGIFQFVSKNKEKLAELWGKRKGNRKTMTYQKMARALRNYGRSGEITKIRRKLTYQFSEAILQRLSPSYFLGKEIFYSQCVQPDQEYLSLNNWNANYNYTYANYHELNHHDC
Conditions: protein: recombinant; tags: N-terminal GST; dsDNA, one strand shown. An outline of the steps: as §1

The target of experiment [5] is ELF4 (Homo sapiens, UniProt Q99607 1-663). Conditions: protein: recombinant; tags: N-terminal GST; dsDNA, one strand shown. An outline of the steps: as §1
Sequence of ELF4 (Q99607 whole entry): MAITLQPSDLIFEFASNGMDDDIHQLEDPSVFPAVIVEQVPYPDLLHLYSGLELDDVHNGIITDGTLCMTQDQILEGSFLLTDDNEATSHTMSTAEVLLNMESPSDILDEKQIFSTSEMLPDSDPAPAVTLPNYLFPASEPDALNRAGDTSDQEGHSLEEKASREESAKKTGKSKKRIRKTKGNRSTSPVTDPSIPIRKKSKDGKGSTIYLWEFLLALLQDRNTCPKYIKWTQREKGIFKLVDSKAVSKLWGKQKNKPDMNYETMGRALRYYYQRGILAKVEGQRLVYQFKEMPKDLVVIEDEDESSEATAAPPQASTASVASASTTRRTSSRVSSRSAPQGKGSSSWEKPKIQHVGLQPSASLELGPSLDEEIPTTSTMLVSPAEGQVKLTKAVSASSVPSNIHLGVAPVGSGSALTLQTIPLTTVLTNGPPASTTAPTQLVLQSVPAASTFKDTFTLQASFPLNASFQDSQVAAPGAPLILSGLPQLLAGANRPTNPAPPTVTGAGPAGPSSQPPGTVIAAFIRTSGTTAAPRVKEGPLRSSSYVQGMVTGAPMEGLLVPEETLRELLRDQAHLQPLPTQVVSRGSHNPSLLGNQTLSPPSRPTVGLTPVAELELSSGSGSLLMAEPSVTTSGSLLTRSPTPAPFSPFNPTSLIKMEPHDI
For experiment [6], the target named is T3, ELK4 (Homo sapiens, UniProt P28324-2 1-405).
T3 sequence: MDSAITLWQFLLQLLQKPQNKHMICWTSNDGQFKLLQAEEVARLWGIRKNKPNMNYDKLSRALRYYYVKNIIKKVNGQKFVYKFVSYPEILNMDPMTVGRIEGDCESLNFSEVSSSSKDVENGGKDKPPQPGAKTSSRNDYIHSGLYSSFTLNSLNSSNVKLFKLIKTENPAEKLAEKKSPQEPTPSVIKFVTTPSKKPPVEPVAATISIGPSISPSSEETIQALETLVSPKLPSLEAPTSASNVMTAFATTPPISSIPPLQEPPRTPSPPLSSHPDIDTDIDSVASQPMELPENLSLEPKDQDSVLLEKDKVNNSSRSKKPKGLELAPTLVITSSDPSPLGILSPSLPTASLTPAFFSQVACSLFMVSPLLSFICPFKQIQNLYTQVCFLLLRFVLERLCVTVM
As to conditions: protein: recombinant; tags: N-terminal GST; dsDNA, one strand shown. An outline of the steps:
as §1

The target in experiment [7] is T4, ETV2 (Homo sapiens, UniProt O00321 1-342).
T4 sequence: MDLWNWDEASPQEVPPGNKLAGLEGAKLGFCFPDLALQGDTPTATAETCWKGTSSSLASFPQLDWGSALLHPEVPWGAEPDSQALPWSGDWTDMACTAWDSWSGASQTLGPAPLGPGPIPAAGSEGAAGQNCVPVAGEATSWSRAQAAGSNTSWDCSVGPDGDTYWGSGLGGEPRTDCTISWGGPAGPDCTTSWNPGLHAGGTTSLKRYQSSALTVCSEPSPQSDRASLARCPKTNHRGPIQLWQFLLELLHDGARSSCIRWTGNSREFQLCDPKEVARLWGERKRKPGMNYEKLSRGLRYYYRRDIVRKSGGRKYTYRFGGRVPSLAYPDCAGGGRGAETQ
As to conditions: protein: recombinant; tags: N-terminal GST; dsDNA, one strand shown. A digest of the protocol:
as §1

For experiment [8], the target named is T5, ELF3 (Homo sapiens, UniProt P78545 1-371).
T5 sequence: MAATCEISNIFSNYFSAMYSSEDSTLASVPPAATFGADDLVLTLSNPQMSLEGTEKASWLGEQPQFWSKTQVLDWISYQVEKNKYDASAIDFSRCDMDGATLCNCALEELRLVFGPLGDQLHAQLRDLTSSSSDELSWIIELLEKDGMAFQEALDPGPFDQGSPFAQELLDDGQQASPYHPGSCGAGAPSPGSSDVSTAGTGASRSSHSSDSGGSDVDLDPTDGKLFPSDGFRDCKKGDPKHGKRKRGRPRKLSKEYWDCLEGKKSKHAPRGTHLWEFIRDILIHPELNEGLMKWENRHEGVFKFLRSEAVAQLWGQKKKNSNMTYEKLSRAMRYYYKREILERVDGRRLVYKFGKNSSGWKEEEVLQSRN
As to conditions: protein: recombinant; tags: N-terminal GST; dsDNA, one strand shown. An outline of the steps: as §1

Experiment [9] addresses CRX (Homo sapiens, UniProt O43186 1-299). As to conditions: protein: recombinant; tags: N-terminal GST; dsDNA, one strand shown. A digest of the protocol: as §1
Experiment [10] deals with ETV1 (Homo sapiens, UniProt P50549 1-477). As to conditions: protein: recombinant; tags: N-terminal GST; dsDNA, one strand shown. A digest of the protocol: as §1
Sequence of ETV1 (P50549 whole entry): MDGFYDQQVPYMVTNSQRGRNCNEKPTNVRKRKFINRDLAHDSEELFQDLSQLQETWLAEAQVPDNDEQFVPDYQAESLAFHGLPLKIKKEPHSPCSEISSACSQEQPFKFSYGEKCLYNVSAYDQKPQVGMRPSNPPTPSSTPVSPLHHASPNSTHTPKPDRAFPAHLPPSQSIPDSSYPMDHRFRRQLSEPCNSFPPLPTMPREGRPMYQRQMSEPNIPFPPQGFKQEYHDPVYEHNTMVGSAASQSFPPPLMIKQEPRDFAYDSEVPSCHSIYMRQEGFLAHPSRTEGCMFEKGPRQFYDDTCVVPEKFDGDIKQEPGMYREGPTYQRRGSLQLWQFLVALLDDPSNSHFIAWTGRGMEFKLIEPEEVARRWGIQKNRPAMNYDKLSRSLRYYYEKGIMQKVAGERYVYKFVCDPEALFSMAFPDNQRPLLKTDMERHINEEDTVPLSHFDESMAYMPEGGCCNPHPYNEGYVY
The target in experiment [11] is T6, ERF (Homo sapiens, UniProt P50548 1-548).
T6 sequence: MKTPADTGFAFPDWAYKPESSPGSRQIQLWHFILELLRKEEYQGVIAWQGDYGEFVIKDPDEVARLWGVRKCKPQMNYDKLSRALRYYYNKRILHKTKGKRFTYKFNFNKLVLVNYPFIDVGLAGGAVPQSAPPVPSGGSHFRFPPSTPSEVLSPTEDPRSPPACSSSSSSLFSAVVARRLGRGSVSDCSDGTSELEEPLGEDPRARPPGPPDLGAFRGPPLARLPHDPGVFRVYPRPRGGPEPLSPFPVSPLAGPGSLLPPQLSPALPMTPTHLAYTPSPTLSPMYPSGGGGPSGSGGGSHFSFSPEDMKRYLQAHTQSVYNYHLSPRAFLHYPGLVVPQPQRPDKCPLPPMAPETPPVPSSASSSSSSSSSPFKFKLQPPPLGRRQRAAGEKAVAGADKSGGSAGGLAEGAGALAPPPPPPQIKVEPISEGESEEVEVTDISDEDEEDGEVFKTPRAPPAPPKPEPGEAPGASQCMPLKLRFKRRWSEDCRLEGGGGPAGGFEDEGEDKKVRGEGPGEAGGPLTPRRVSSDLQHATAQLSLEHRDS
As to conditions: protein: recombinant; tags: N-terminal GST; dsDNA, one strand shown. An outline of the steps:
as §1

Experiment [12] concerns the target T7, ETV3L (Homo sapiens, UniProt Q6ZN32 1-361).
T7 sequence: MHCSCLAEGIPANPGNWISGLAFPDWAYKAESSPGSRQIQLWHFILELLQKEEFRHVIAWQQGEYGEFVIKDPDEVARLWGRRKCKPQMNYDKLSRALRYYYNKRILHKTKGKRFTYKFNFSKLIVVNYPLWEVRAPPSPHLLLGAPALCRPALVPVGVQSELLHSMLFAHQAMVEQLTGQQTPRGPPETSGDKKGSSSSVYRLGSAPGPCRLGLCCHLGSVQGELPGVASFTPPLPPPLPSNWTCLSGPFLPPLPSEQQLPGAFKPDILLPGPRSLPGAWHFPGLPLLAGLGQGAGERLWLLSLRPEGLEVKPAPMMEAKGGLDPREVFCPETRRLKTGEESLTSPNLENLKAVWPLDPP
As to conditions: protein: recombinant; tags: N-terminal GST; dsDNA, one strand shown. An outline of the steps:
as §1

Experiment [13] has as its target T8, ETS2 (Homo sapiens, UniProt P15036 1-469).
T8 sequence: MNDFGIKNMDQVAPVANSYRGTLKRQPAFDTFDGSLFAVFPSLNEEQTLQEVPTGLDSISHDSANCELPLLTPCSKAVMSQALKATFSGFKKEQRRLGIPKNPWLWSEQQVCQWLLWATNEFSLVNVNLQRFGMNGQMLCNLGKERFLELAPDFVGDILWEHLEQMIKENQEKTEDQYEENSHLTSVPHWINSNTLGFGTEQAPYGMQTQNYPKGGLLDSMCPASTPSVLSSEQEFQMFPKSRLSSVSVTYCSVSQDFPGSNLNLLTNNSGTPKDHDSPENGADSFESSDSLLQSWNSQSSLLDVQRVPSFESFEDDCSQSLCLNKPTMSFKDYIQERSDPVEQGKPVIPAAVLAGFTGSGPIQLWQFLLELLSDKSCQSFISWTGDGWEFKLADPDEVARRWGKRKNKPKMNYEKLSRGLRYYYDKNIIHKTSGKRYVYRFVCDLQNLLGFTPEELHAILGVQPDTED
As to conditions: protein: recombinant; tags: N-terminal GST; dsDNA, one strand shown. An outline of the steps:
as §1

Experiment [14] has as its target T9, SPDEF (Homo sapiens, UniProt O95238 1-335).
T9 sequence: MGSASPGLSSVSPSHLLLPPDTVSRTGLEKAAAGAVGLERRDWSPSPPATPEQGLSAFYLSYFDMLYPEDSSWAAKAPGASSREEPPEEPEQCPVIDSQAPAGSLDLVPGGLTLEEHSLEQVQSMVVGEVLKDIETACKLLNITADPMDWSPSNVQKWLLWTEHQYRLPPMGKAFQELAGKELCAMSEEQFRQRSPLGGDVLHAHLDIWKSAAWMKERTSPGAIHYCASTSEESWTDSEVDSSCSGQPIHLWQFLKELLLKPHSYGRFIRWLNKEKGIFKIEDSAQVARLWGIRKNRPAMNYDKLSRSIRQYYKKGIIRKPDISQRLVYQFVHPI
As to conditions: protein: recombinant; tags: N-terminal GST; dsDNA, one strand shown. An outline of the steps:
as §1

Experiment [15] concerns the target T10, ETV7 (Homo sapiens, UniProt Q9Y603 1-341).
T10 sequence: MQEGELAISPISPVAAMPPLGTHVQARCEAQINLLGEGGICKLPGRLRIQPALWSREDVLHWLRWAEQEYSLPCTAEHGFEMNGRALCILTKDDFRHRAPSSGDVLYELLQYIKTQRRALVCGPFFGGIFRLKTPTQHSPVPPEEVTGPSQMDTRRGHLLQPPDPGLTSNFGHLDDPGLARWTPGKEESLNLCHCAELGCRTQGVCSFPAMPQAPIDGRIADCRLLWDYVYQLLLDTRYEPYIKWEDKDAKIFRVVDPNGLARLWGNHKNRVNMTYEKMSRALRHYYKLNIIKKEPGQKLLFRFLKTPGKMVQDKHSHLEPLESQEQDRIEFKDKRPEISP
Conditions: protein: recombinant; tags: N-terminal GST; dsDNA, one strand shown. An outline of the steps:
as §1

In experiment [16] the target is T11, ELF5 (Homo sapiens, UniProt Q9UKW6-2 1-255).
T11 sequence: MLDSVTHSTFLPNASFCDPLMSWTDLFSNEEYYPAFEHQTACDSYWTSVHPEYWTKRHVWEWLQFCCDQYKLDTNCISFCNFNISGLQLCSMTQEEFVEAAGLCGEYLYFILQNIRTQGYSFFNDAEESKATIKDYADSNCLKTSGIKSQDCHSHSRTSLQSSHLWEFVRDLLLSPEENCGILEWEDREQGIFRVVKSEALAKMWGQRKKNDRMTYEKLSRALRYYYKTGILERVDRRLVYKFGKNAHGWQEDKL
Conditions: protein: recombinant; tags: N-terminal GST; dsDNA, one strand shown. An outline of the steps:
as §1

Experiment [17] concerns the target T12, ETV3 (Homo sapiens, UniProt P41162-2 1-143).
T12 sequence: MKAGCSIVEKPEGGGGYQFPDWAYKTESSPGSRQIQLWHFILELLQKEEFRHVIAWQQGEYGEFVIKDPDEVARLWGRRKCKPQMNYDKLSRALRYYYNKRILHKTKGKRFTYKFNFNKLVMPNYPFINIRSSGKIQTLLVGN
Conditions: protein: recombinant; tags: N-terminal GST; dsDNA, one strand shown. A digest of the protocol:
as §1

For experiment [18], the target named is ETV6 (Homo sapiens, UniProt P41212 1-452). Conditions: protein: recombinant; tags: N-terminal GST; dsDNA, one strand shown. An outline of the steps:
as §1

Sequence of ETV5 (P41161 whole entry): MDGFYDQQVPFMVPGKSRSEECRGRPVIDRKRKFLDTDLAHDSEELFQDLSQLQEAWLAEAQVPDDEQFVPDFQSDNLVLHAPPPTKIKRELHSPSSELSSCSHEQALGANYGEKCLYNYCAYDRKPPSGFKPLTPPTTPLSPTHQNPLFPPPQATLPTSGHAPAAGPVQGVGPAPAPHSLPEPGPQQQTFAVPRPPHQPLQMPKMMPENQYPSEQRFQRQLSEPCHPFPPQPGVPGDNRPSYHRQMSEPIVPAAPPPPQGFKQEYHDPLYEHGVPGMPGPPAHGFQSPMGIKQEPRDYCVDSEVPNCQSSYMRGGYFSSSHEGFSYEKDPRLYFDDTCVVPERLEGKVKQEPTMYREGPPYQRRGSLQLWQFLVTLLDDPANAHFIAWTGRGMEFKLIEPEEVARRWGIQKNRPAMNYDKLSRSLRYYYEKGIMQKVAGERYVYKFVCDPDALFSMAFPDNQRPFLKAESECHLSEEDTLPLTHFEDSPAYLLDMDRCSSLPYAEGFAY
Sequence of CRX (O43186 whole entry): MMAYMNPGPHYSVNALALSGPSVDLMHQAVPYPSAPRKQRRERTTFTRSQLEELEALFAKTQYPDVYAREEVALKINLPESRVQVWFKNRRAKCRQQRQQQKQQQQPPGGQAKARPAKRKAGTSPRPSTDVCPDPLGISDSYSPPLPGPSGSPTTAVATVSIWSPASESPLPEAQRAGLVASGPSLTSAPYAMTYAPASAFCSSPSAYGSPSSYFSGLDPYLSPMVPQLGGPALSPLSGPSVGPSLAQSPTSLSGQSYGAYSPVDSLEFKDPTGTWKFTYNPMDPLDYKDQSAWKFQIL
Sequence of HSF1 (Q00613 whole entry): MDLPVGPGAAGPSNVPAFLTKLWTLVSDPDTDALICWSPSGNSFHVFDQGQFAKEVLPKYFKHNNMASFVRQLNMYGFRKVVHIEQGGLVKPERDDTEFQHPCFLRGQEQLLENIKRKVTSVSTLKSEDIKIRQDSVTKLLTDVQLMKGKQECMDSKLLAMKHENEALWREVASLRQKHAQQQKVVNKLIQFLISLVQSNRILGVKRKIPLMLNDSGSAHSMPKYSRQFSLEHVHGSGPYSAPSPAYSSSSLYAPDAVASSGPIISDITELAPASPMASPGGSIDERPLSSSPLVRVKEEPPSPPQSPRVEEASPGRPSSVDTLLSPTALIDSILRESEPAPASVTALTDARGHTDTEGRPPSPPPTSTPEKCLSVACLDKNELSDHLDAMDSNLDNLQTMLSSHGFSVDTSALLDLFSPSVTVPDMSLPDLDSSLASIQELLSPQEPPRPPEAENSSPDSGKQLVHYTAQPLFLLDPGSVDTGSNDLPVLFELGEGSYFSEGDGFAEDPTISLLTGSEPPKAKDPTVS
Sequence of ETV6 (P41212 whole entry): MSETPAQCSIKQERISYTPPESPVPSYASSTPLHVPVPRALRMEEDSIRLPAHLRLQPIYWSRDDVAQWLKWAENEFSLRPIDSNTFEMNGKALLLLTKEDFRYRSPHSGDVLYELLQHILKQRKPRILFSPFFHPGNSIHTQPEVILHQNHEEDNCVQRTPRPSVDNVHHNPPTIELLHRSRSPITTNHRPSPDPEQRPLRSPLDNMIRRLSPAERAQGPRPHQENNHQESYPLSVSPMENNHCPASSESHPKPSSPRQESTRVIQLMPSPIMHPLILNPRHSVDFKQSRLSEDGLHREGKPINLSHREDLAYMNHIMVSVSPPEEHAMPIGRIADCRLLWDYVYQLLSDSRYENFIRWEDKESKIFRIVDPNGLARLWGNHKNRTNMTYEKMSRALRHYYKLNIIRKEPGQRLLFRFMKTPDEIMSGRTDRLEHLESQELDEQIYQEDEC

On to CGACTC, for which the binding signal in [1] is 1.42 fold enrichment (6-mer frequency, TF over GST control); in experiment [2] it was 1.44 fold enrichment (6-mer frequency, TF over GST control); in [3], 1.37 fold enrichment (6-mer frequency, TF over GST control); in experiment [4], 1.64 fold enrichment (6-mer frequency, TF over GST control); in experiment [5], 1.41 fold enrichment (6-mer frequency, TF over GST control); in [6] it was 1.35 fold enrichment (6-mer frequency, TF over GST control). The binding signal is 1.34 fold enrichment (6-mer frequency, TF over GST control) in experiment [7]; 1.25 fold enrichment (6-mer frequency, TF over GST control) in experiment [8]; 1.31 fold enrichment (6-mer frequency, TF over GST control) in experiment [9]; 1.41 fold enrichment (6-mer frequency, TF over GST control) in experiment [10]; 1.59 fold enrichment (6-mer frequency, TF over GST control) in experiment [11]; 1.36 fold enrichment (6-mer frequency, TF over GST control) in experiment [12]. The binding signal in experiment [13] was 1.38 fold enrichment (6-mer frequency, TF over GST control); in [14], 1.29 fold enrichment (6-mer frequency, TF over GST control); in experiment [15], 1.29 fold enrichment (6-mer frequency, TF over GST control); in experiment [16] it was 1.33 fold enrichment (6-mer frequency, TF over GST control); in experiment [17], 1.29 fold enrichment (6-mer frequency, TF over GST control); in [18], 1.38 fold enrichment (6-mer frequency, TF over GST control).

Source of the values: article PMC7862700, “An all-to-all approach to the identification of sequence-specific readers for epigenetic DNA modifications on cytosine”.
